Measurements as given in ChEMBL document CHEMBL1201862, “PubChem BioAssay data set” (2004).
Out of some 400,000 compounds screened, about 2,100 (0.53%) were called active. Another 14% or so got no clear call; they are omitted. How the calls were made is not given here. For the sample, actives were picked, then their nearest neighbours and some compounds at random.

What follows are compounds tested against Ataxin-2 (Homo sapiens) (UniProt Q99700) (assay: qHTS for Inhibitors of ATXN expression.).
Ataxin-2 (Homo sapiens), sequence (Q99700 whole entry): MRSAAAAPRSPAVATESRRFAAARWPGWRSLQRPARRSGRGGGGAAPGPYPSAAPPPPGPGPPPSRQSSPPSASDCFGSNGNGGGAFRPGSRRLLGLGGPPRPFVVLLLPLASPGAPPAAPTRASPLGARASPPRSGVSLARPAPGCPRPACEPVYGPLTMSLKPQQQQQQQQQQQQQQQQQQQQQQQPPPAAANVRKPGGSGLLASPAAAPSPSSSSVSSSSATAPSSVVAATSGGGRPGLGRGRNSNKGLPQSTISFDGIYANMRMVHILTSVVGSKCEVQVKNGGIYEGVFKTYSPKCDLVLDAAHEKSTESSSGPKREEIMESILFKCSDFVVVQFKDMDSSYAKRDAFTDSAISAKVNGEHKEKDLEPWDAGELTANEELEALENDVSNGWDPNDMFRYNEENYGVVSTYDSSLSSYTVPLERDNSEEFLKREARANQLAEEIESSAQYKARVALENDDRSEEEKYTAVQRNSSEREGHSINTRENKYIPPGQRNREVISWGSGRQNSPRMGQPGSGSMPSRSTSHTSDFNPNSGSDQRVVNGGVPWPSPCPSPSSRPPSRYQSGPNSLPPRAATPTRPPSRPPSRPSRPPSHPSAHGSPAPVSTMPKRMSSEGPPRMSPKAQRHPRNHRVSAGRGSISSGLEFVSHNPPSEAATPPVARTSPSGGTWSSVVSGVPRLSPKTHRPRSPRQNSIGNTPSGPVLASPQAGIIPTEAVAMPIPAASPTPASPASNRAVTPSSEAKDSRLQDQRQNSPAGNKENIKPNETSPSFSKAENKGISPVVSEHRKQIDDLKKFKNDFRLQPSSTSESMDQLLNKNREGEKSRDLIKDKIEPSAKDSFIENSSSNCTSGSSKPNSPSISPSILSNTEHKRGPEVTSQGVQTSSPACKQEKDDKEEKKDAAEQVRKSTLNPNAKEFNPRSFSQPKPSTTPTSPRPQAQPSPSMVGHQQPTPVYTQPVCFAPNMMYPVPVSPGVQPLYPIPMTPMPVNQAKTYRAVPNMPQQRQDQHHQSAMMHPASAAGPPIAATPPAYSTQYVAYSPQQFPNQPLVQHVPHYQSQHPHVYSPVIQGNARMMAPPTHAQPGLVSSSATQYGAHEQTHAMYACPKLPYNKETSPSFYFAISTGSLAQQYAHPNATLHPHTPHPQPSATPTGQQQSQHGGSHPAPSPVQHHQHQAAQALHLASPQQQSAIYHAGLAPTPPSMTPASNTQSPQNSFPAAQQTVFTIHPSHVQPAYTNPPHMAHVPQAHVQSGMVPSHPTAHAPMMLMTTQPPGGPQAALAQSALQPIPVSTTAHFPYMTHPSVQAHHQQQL
Type: functional
In the case of `CCc1ccccc1N1C(=O)[C@@H]2Cc3ccccc3CN2C1=O`, the Potency is reported as “inactive”. For `CCOC(=O)C1CCCN(Cc2ccc(OCc3ccccc3)c(OC)c2)C1` (centres undefined), the Potency was “inactive”. `Cn1nnc(NC(=S)NC(=O)c2ccc3ccccc3c2)n1` was tested, and the Potency was “inactive”. For `CN1C/C(=C/c2ccccc2[N+](=O)[O-])C(=O)/C(=C\c2ccccc2[N+](=O)[O-])C1`, the Potency was 2.99 µM (active). In the case of `C[C@@H]1C(c2cccc(Cl)c2)=NN(c2ccc(Br)cc2)[C@H]1C(=O)N1CCOC1=O`, the Potency is reported as “inactive”. With `Cc1ccccc1-c1nc(C#N)c(N2CCCCC2)o1` the Potency was “inactive”. With `COc1cc(/C=C(\C#N)c2nc3cc(C)ccc3[nH]2)ccc1OCc1ccc(C)cc1` the Potency was “inactive”. In the case of `Cc1ccc(C)c(-n2c(=O)c(C#N)cc3c(=O)n4ccccc4nc32)c1`, the Potency is reported as “inactive”. In the case of `Cc1c(C#N)c(NC(=O)CCl)n(Cc2cccs2)c1C`, the Potency is reported as 11.2 µM (active). For `O=C1C=CC(=O)N1c1ccc(OC(F)F)cc1`, the Potency was 39.8 µM (active). In the case of `Cc1nc2sc(C(=O)OC(C)C)c(N)c2c(C)c1C`, the Potency is reported as “inactive”. For `O=S(=O)(NNc1ncc(C(F)(F)F)cc1Cl)c1ccc(F)cc1F`, the Potency was “inactive”. With `CN(C)c1ccc(C(C[N+](=O)[O-])c2c(N)n(C)c(=O)n(C)c2=O)c(F)c1C#N` (centres undefined) the Potency was 25.1 µM (active). In the case of `COC(=O)c1ccc(NC(=O)c2cccc(N3C(=O)C4C5C=CC(C6CC56)C4C3=O)c2)cc1` (centres undefined), the Potency is reported as 39.8 µM (active). For `CN(C)c1nc(-c2ccccc2)c2cc(Cl)ccc2n1`, the Potency was “inactive”. For `Cc1ccc(S(=O)(=O)N2CCN(C(=O)c3cc(S(=O)(=O)N4CCOCC4)c(Cl)cc3Cl)CC2)cc1`, the Potency was “inactive”. With `CCOC(=O)c1c(C)oc2c1c(/C=N/CCO)c(O)c1ccccc12` the Potency was “inactive”. `COCCNc1nc(NCCOc2ccccc2)c2sc(-c3ccccc3)cc2n1` was tested, and the Potency was 25.1 µM (active). `COc1ccc2nc(C)cc(SCC(=O)N/N=C/c3cccc4ccccc34)c2c1` was tested, and the Potency was 22.4 µM (active). `O=C(NCCc1ccc(Cl)cc1)c1ccc2c(c1)N(Cc1ccc(F)cc1Cl)C(=O)CS2` was tested, and the Potency was 14.1 µM (active). In the case of `O=C(O)Cc1sc(Nc2ccccc2)nc1-c1ccccc1`, the Potency is reported as “inactive”. With `Fc1ccc(-n2cc(-c3ccccc3)c3c(S)ncnc32)cc1` the Potency was 39.8 µM (active). With `Cc1nc(-c2ccc([N+](=O)[O-])cc2)c(-c2ccccc2)o1` the Potency was “inactive”. `O=C(CSc1nc(C2CCCCC2)nc2ccccc12)NCc1ccc2c(c1)OCO2` was tested, and the Potency was “inactive”. In the case of `CN(CCC#N)C(=O)COC(=O)c1ccccc1C(=O)c1ccc(Cl)c([N+](=O)[O-])c1`, the Potency is reported as 29.9 µM (active). For `O=c1oc2cc(O)ccc2cc1-c1ccccc1`, the Potency was “inactive”. In the case of `Cc1cccc(NC(=O)CSc2nc3ccccc3c3nc(CCn4cncc4C)nn23)c1`, the Potency is reported as 31.6 µM (active). `COC(=O)c1ccc2[nH]c3cccc(/C(=C/c4ccccc4)c4ccccc4)c3c2c1` was tested, and the Potency was 39.8 µM (active). `CC(=O)Nc1ccc2c3c(cccc13)C(=O)N(c1ccccc1)C2=O` was tested, and the Potency was “inactive”. In the case of `Nc1nnnn1/N=C/c1ccccc1O`, the Potency is reported as “inactive”. For `Cc1c(S(=O)(=O)N2CCN(c3cccc(C(F)(F)F)c3)CC2)c(=O)n(C)c(=O)n1C`, the Potency was “inactive”. In the case of `CCCn1nc(NC(=O)c2ccco2)c2cc3cc(C)ccc3nc21`, the Potency is reported as “inactive”. In the case of `CCCNS(=O)(=O)c1ccc2nc(NC(=O)c3ccc(F)cc3)sc2c1`, the Potency is reported as 39.8 µM (active). For `CC1CCCCN1C(=O)COC(=O)c1cc(-c2cccs2)nn1-c1ccccc1` (centres undefined), the Potency was “inactive”. `CCOC(=O)c1c(N)n(-c2ccc(CC)cc2)c2nc3ccccc3nc12` was tested, and the Potency was “inactive”. In the case of `CN1C(=O)c2cccc(NCCCN3C(=O)c4ccccc4C3=O)c2C1=O`, the Potency is reported as “inactive”. In the case of `CCc1ccc(-c2cn3nc(C)c(C)nc3n2)cc1`, the Potency is reported as “inactive”. For `O=C(O)CC/C(=N/NC(=O)CNC(=O)Cc1ccccc1)c1ccccc1`, the Potency was “inactive”. `Cc1[nH]c2ccccc2c1C(c1ccccc1)c1cccs1` (centres undefined) was tested, and the Potency was 39.8 µM (active). With `O=C(OCC(=O)N1CCCC1)c1c[nH]c2ccccc12` the Potency was “inactive”. In the case of `C(=N\NC1=NCCN1)/c1ccncc1`, the Potency is reported as “inactive”. In the case of `Nc1cccc(Oc2c(F)c(F)c(Oc3cccc(N)c3)c(F)c2F)c1`, the Potency is reported as “inactive”. For `Cc1ccccc1NC(=O)c1cc2c(=O)n3cccc(C)c3nc2s1`, the Potency was “inactive”. For `CCC1CSC(Nc2ccc(C(=O)/C=C/c3ccc(OC)c(OC)c3)cc2)=N1` (centres undefined), the Potency was 39.8 µM (active). With `Cc1ccc(C2C=C(c3ccccc3OC(F)F)Nc3ncnn32)cc1` (centres undefined) the Potency was “inactive”. `COc1ccccc1CCNC(=O)CCNS(=O)(=O)c1ccc(NC(C)=O)cc1` was tested, and the Potency was “inactive”. For `Sc1nc(-c2ccccc2)cn1/N=C/c1ccccc1Br`, the Potency was “inactive”. In the case of `Cc1ccc(Cc2c(-c3ccccc3)nc3cc(C)ccn23)cc1`, the Potency is reported as 22.4 µM (active). For `CC(C)N1CC(C(=O)Nc2cccc([N+](=O)[O-])c2)CC1=O` (centres undefined), the Potency was “inactive”. In the case of `c1ccc(C2=NN(c3ccccc3)C(c3ccco3)C2)cc1` (centres undefined), the Potency is reported as “inactive”. `COc1cc(/C=C(/C#N)C(=O)NCCCc2ccccc2)ccc1OCC(=O)O` was tested, and the Potency was “inactive”. With `COc1ccc2oc(=O)c(C(=O)NC3CCCCCC3)cc2c1` the Potency was “inactive”. For `CCOC(=O)c1sc2nc(-c3cccnc3)ccc2c1N`, the Potency was “inactive”. `Cc1ccccc1NC(=O)c1cc(S(=O)(=O)N2CCCCC2)ccc1N1CCOCC1` was tested, and the Potency was “inactive”. `CCN1/C(=C/c2ccc3cc(C)ccc3[n+]2CC)Sc2cc(C)ccc21` was tested, and the Potency was 10.6 µM (active). In the case of `OC(CN1CCN(C(c2ccccc2)c2ccccc2)CC1)c1ccc(Br)cc1` (centres undefined), the Potency is reported as “inactive”. With `O=C1c2ccc(Cl)cc2S(=O)(=O)c2cccc(C(=O)N3CCC(Cc4ccccc4)CC3)c21` the Potency was 31.6 µM (active). With `Cc1csc(SCC(=O)Nc2ccccc2[N+](=O)[O-])n1` the Potency was “inactive”. In the case of `Cn1nnnc1SCc1cccc2ccccc12`, the Potency is reported as “inactive”.
